NCOA3 inh: inhibitors of human steroid receptor coactivator 3 (SRC3) | Q9Y6Q9 | HEK293 GAL4-SRC3 luciferase reporter, luminescence | inhibition, % at 3.6 µM | hit rate 0.17% among 360,000 | AID 588352;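 active means inhibition above a per-campaign cutoff, the mean of all compounds plus 3 SD, cut at about 60% in these data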;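 further: 0% = DMSO-treated cells and 100% = gossypol-treated cells at 36 µM; higher means less SRC3-driven luciferase light from the GAL4 reporter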
NCOA2 inhibitor: human SRC2 (NCOA2) inhibition | Q15596 | HEK293 GAL4-SRC2 luciferase reporter, luminescence | inhibition, % at 9 µM | hit rate 0.17% among 370,000 | AID 651957;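 active means inhibition above the mean inhibition of all tested compounds plus 3 SD, set per campaign, cut at about 52% in these data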;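 further: 0% = DMSO treated cells and 100% = cells given Gossypol at 36 µM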
LGR2 inh: inhibitors of bursicon-induced Drosophila LGR2 receptor cAMP signaling; HEK293 LGR2, CRE-luciferase, bursicon-stimulated, 4 h; inhibition, % at 9.99 µM; hit rate 0.35% among 380,000; AID 720647;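 active means drop in luminescence signal, shown as inhibition above about 50% in the replicate tests, limit read from the data, passing the limit was not always enough; inconclusive means probably only some replicates passing the limit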;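 further: agonist challenge used bursicon conditioned medium at about half maximal strength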
SRC1 inh: human NCOA1 inhibition. Q15788. HEK293 GAL4-SRC1 luciferase reporter, luminescence. inhibition, % at 3.6 µM. hit rate 0.12% among 360,000;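 active means inhibition above the campaign mean plus 3 SD, with each screening campaign given its own cutoff, cut at about 60% in these data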;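 further: 0% = DMSO treated cells and 100% = gossypol at 36 µM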
NR5A2 inv ag: suppresses constitutive activity of human LRH-1 | O00482 | HEK293T StAR-luciferase reporter, LRH-1 transfected, 24 h | inhibition, % at 3.6 µM | hit rate 0.13% among 360,000;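 active means inhibition above the mean inhibition of all tested compounds plus 3 SD, cut at about 73% in these data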;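 further: 0% = DMSO wells and 100% = reporter-only cells lacking LRH-1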
Target sequence (O00482 whole entry, looked up): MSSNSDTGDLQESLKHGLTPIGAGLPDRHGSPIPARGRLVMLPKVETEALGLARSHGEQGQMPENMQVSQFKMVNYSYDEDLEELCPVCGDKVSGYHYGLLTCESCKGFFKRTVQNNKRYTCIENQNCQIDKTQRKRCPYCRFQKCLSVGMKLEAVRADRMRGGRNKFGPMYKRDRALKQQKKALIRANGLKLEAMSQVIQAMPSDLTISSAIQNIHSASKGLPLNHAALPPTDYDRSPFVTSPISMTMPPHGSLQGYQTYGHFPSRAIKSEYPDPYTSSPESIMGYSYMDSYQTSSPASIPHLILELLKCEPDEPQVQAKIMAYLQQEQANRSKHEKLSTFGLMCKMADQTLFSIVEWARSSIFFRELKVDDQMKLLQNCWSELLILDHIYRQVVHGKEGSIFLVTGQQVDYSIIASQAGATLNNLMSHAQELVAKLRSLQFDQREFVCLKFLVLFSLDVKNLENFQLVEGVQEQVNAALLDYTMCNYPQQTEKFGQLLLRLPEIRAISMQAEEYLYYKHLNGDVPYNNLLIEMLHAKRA
An asterisk follows results filed as active; ? = inconclusive; . = not tested or not shown; ! = not active in a repeat. The list is not random: actives were taken first. Their share in the collection is about 0.48%.

SMILES	NCOA3 inh	NCOA2 inhibitor	LGR2 inh	SRC1 inh	NR5A2 inv ag
NC(=Nc1nc(-c2ccccn2)cc2ccccc12)c1ccccn1	81.2*	-68.6	-6.8	71.1*	57.3
COC(=O)[C@]12CCCCC=C1N(Cc1cccc3ccccc13)C(=O)[C@H](CC(=O)NCc1ccc(OC)c(OC)c1)C2	.	26.0	88.7*	.	9.2
Cc1nn(-c2nc3ccccc3[nH]2)c(=O)c2ccccc12	79.8*	85.4*	103.1*	74.3*	72.8*
COc1ccc2c3c([nH]c2c1)[C@H](CO)N(Cc1ccccc1)CC31CCN(CC2CC2)CC1	.	.	24.2	.	.
Cc1cccn2c(=O)c3cc(S(=O)(=O)c4ccc(F)cc4)c(=N)n(Cc4ccco4)c3nc12	5.7	4.5	53.4*	-28.5	-4.2
Cc1cc(C(=O)COC(=O)c2ccccc2O)c(C)n1CC1CCCO1 (centres undefined)	88.4*	89.3*	99.8*	89.9*	91.2*
Cc1cc(/C=C\c2ccc3cc(N(C)C)ccc3[n+]2C)c(C)n1-c1ccccc1	77.1*	.	.	53.4	77.0*
COc1cc(CN2CC3(CCN(C(=O)CN4CCOCC4)CC3)c3c(n(C)c4cc(OC)ccc34)[C@H]2CO)cc(OC)c1	.	.	1.6	.	.
Cc1ccsc1C(=O)OCC(=O)c1cc(C)n(C)c1C	-24.9	-4.0	71.3*	-52.3	-108.6
C[C@H](CO)N1C[C@H](C)[C@H](CN(C)C(=O)Nc2ccc(C(F)(F)F)cc2)OCCCC[C@H](C)Oc2ccc(NC(=O)CCC(F)(F)F)cc2C1=O	.	.	64.9*	.	.
COc1cccc(-c2ccc(C3[C@@H]4CN(C(=O)C5CC5)C[C@H]3N4)cc2)c1 (some centres undefined)	.	.	62.3*!	.	.
O=C1OCCC1Sc1nnc(-c2ccccc2)o1 (centres undefined)	1.6	-11.4	.	-14.9	12.3
CC(C)NC(=O)N1C[C@@H]2[C@H](c3ccccc31)[C@@H](CO)N2C(=O)C1CCCC1	.	.	-16.4	.	.
COCC(=O)N1C[C@H](C)[C@@H](OC)CN(C)C(=O)c2ccc(NC(=O)c3ccc(F)cc3)cc2OC[C@@H]1C	.	.	-8.9	.	.
N#CCCCC#Cc1ccc2c(c1)COc1c3ccccc3nn1-2	-16.2	32.9	98.2*	-17.6	-70.9
Cc1noc(C)c1S(=O)(=O)Nc1ccc2c(c1)C(=O)N([C@H](C)CO)C[C@@H](C)[C@H](CN(C)C)O2	.	.	-9.9	.	.
C#CC(=O)N(c1ccc(OC)c(OC)c1)C(C(=O)NC1CCCC1)c1cccs1 (centres undefined)	36.9	-0.5	101.3*	0.8	43.8
COCCn1c(C)cc(C(=O)COc2ccc(C)nc2[N+](=O)[O-])c1C	36.7	53.7*	-0.8	38.9	18.4
Cc1ccc2[nH]c3c(c2c1)CCCC3C(N)=O (centres undefined)	8.8	-18.7	.	-3.1	12.1
Cc1ccc(C(C)C)c(OCc2ccc(C(=O)N/N=C/c3ccc(O)cc3O)cc2)c1	70.2*	64.1*	.	67.0*	45.0
Cc1ccc2nc(NC(=O)CSCC(=O)OCC(=O)c3ccccc3)sc2c1	54.6	73.3*	12.9	29.5	53.4
CC(C)(C)c1ccc(/C=N/Nc2ccc(C(=O)O)cc2)cc1	64.1*	26.4	58.1*	48.5	57.4
COc1ccc2c3c(n(C)c2c1)[C@@H](CO)NCC31CCN(C(C)=O)CC1	.	.	-1.9	.	.
CCS(=O)(=O)c1ccc(C=NNc2nc3ccccc3o2)cc1	-95.3	-56.3	-63.4	-98.4	-134.2
O=C(c1ccccc1)c1nn(-c2ccccc2)c(=O)cc1C(F)(F)F	11.8	-15.0	.	-11.8	1.6
SMILES	NCOA3 inh	NCOA2 inhibitor	LGR2 inh	SRC1 inh	NR5A2 inv ag
O=C(CCc1ccccc1)NC(=S)Nc1cccc(C(=O)O)c1	-57.1	-37.1	-1.7	-44.7	-63.5
CCCC#Cc1ccc2c(c1)O[C@@H](CN(C)C(=O)COC)[C@@H](C)CN([C@H](C)CO)S2(=O)=O	.	.	-7.8	.	.
O=[N+]([O-])c1ccc(Sc2nc3ccccc3o2)c([N+](=O)[O-])c1	-9.7	9.1	96.8*	-6.6	-4.2
C=CCn1c(C)cc(C(=O)CSc2nc3ccccc3c(=O)[nH]2)c1C	-101.8	-42.3	.	-74.3	-99.9
C[C@H]1CN([C@@H](C)CO)C(=O)c2cccc(NC(=O)c3cnccn3)c2O[C@@H]1CN(C)C(=O)NC1CCCCC1	.	.	-1.7	.	.
COc1ccc(C(=O)C(CCCCC(CN(C)C)C(=O)c2ccc(OC)cc2)CN(C)C)cc1 (centres undefined)	11.1	-0.6	.	-4.7	-13.2
O=C(Nc1sc2c(c1C(=O)NCCCO)CCCC2)c1ccccc1	5.9	-26.8	-15.3	85.5*	10.8
O=c1c(Cl)c(Cl)cnn1-c1ccccc1	-8.2	-30.1	104.0*	-40.1	7.6
Cc1nn(-c2ccc3ccccc3c2)c(=O)c2ccccc12	-75.3	-69.7	-0.6	-104.2	-109.0
O=C(Nc1nc2ccccc2[nH]1)c1ccccc1F	64.4*	65.3*	.	50.2	44.1
O=C(COc1ccc(Cl)cc1Cl)Nc1ccccn1	58.9	82.1*	100.1*	62.5*	50.8
COc1ccc(NC(=O)N(C)C[C@@H]2OCCCC[C@H](C)Oc3ccc(NC(=O)NC4CCCCC4)cc3C(=O)N([C@H](C)CO)C[C@@H]2C)cc1	.	.	57.2*	.	.
C=CCn1c(C)cc(C(=O)COc2ccc(C)nc2[N+](=O)[O-])c1C	37.5	61.1*	7.3	50.3	39.5
CC(C)/C=C(/C(=O)c1ccc(Cl)cc1Cl)n1cncn1	21.9	-12.7	26.3	5.3	9.5
O=C(Cn1ncc(Cl)c(Cl)c1=O)N1CCN(Cc2ccccc2)CC1	-26.8	-1.6	103.8*	-30.9	-4.9
Cc1c(CC(=O)NCCCCCC(=O)O)c(=O)oc2cc3c(cc12)CCC(C)(C)O3	-0.2	8.4	19.6	-2.2	-0.2
O=C(CCCc1ccccc1)Nc1cccc(C(=O)O)c1	-69.1	-62.8	82.2*	-119.5	-127.2
Cc1ccc(O)c(/C=N/NC(=O)c2[nH]ncc2Br)c1	-10.1	-14.6	-60.7	-27.5	15.3
COc1ccc(C(=O)Nc2nc(-c3cccs3)cs2)cc1	-37.1	-45.1	.	-60.1	-150.0
CO[C@H]1CN(C)C(=O)c2cc(NC(C)=O)ccc2OC[C@H](C)N(Cc2nccs2)C[C@@H]1C	.	.	6.4	.	.
Cc1ccc(S(=O)(=O)n2c(N)nc3ccccc32)cc1	4.7	1.3	.	0.6	0.8
CC(C)CC#Cc1ccc2c(c1)O[C@@H](CN(C)C(=O)Nc1ccccc1F)[C@@H](C)CN([C@H](C)CO)S2(=O)=O	.	.	30.9	.	.
O=C(Nc1ccccc1)N1C[C@@H]2[C@H](c3ccccc31)[C@H](CO)N2Cc1cocn1	.	.	-17.6	.	.
Cc1cccn2c(=O)c3cc(S(=O)(=O)c4ccccc4)c(=N)n(Cc4ccco4)c3nc12	0.9	-7.9	-3.6	2.0	2.7
COc1ccc(S(=O)(=O)N(C)C[C@H]2Oc3c(NC(=O)Nc4ccccc4)cccc3C(=O)N([C@@H](C)CO)C[C@@H]2C)cc1	.	.	8.9	.	.

Assay outcomes deposited in PubChem by several laboratories.
